Reference: PubChem BioAssay AID1159580 (chemical genetic matrix, 2015)
Hit rate of the full screen: of about 5,500 compounds, about 2,000 (36%) were called active. Another 18% or so got no clear call; they are omitted. The list shows a part of the results. A number with no mark means an inactive call. Rule as the data show it: active = normalized growth mostly below about 0.91 (no sharp cut-off); inconclusive = no clear call, values can overlap the other calls; inactive = mostly above about 0.92.

Assay: chemical genetic growth profiling, strain panel (AID 1159580);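 also: tested at 20 µM; growth read once vehicle control cultures reached saturation at 30 °C; 1 = growth at the plate median or of vehicle wells; lower values mean less growth of the strain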
Conditions: S. cerevisiae deletion strains, growth OD

## O=c1c2ccccc2oc2ccccc12
Locus YAL021C, strain ccr4, active compounds read low
  normalized growth: 0.938
Locus YAL026C, strain drs2, active compounds read low
  normalized growth: 0.912
Locus YAL030W, strain snc1, active compounds read low
  normalized growth: 0.948
Locus YBL061C, strain skt5, active compounds read low
  normalized growth: 0.922
Locus YBR009C, strain hhf1, active compounds read low
  normalized growth: 0.854 (active)
Locus YBR023C, strain chs3, active compounds read low
  normalized growth: 0.916
Locus YBR171W, strain sec66, active compounds read low
  normalized growth: 0.897
Locus YBR231C, strain swc5, active compounds read low
  normalized growth: 0.858 (active)
Locus YBR279W, strain paf1, active compounds read low
  normalized growth: 0.922 (active)
Locus YCL011C, strain gbp2, active compounds read low
  normalized growth: 0.907 (active)
Locus YCL016C, strain dcc1, active compounds read low
  normalized growth: 0.869 (active)
Locus YCL061C, strain MRC1, active compounds read low
  normalized growth: 0.917 (active)
Locus YCL069W, strain vba3, active compounds read low
  normalized growth: 0.961
Locus YCR088W, strain abp1, active compounds read low
  normalized growth: 0.964
Locus YDL005C, strain med2, active compounds read low
  normalized growth: 0.946
Locus YDL040C, strain nat1, active compounds read low
  normalized growth: 0.946
Locus YDR001C, strain nth1, active compounds read low
  normalized growth: 0.953
Locus YDR069C, strain doa4, active compounds read low
  normalized growth: 0.927
Locus YDR137W, strain rgp1, active compounds read low
  normalized growth: 0.794 (active)
Locus YDR159W, strain sac3, active compounds read low
  normalized growth: 0.989
Locus YDR195W, strain ref2
  normalized growth: 1.33 [resistant] (active)
Locus YDR297W, strain sur2, active compounds read low
  normalized growth: 0.945
Locus YDR334W, strain swr1, active compounds read low
  normalized growth: 0.929
Locus YDR335W, strain msn5, active compounds read low
  normalized growth: 0.946
Locus YDR392W, strain spt3, active compounds read low
  normalized growth: 0.495 (active)
Locus YEL003W, strain gim4, active compounds read low
  normalized growth: 0.906 (active)
Locus YEL037C, strain rad23, active compounds read low
  normalized growth: 0.944
Locus YEL061C, strain CIN8 (second series), active compounds read low
  normalized growth: 0.879 (active)
Locus YER015W, strain faa2, active compounds read low
  normalized growth: 0.954
Locus YER016W, strain bim1, active compounds read low
  normalized growth: 0.95
Locus YER111C, strain swi4, active compounds read low
  normalized growth: 0.937
Locus YER155C, strain BEM2 (second series), active compounds read low
  normalized growth: 0.386 (active)
Locus YFR010W, strain ubp6, active compounds read low
  normalized growth: 0.915
Locus YGL167C, strain pmr1, active compounds read low
  normalized growth: 0.931
Locus YGL173C, strain kem1, active compounds read low
  normalized growth: 0.907
Locus YGL227W, strain vid30, active compounds read low
  normalized growth: 0.95
Locus YGL240W, strain doc1, active compounds read low
  normalized growth: 0.84 (active)
Locus YGL253W, strain hxk2, active compounds read low
  normalized growth: 0.859 (active)
Locus YHR013C, strain ard1, active compounds read low
  normalized growth: 0.738 (active)
Locus YHR027C, strain rpn1, active compounds read low
  normalized growth: 0.944
Locus YHR030C, strain SLT2, active compounds read low
  normalized growth: 0.813 (active)
Locus YHR079C, strain IRE1, active compounds read low
  normalized growth: 0.822 (active)
Locus YHR142W, strain chs7, active compounds read low
  normalized growth: 0.766 (active)
Locus YJL092W, strain hpr5, active compounds read low
  normalized growth: 0.945
Locus YJL095W, strain BCK1 (second series), active compounds read low
  normalized growth: 0.853 (active)
Locus YJL095W, strain BCK1, active compounds read low
  normalized growth: 0.857 (active)
Locus YJL115W, strain asf1, active compounds read low
  normalized growth: 0.953
Locus YJL129C, strain trk1, active compounds read low
  normalized growth: 0.976
Locus YJL154C, strain vps35, active compounds read low
  normalized growth: 0.964
Locus YJL164C, strain tpk1, active compounds read low
  normalized growth: 0.891 (active)
Locus YJL166W, strain qcr8, active compounds read low
  normalized growth: 0.879 (active)
Locus YJL187C, strain SWE1, active compounds read low
  normalized growth: 0.935
Locus YJR066W, strain TOR1, active compounds read low
  normalized growth: 0.8 (active)
Locus YKL160W, strain elf1, active compounds read low
  normalized growth: 0.879 (active)
Locus YKR026C, strain gcn3, active compounds read low
  normalized growth: 0.949
Locus YKR091W, strain srl3, active compounds read low
  normalized growth: 0.956
Locus YLL001W, strain dnm1, active compounds read low
  normalized growth: 0.884 (active)
Locus YLL026W, active compounds read low
  normalized growth: 0.951
Locus YLL041C, strain sdh2, active compounds read low
  normalized growth: 0.952
Locus YLR027C, strain aat2, active compounds read low
  normalized growth: 0.932
Locus YLR113W, strain HOG1, active compounds read low
  normalized growth: 0.941
Locus YLR221C, strain rsa3, active compounds read low
  normalized growth: 0.87 (active)
Locus YLR258W, strain gsy2, active compounds read low
  normalized growth: 0.916
Locus YLR262C, strain YPT6 (second series), active compounds read low
  normalized growth: 0.769 (active)
Locus YLR320W, strain mms22, active compounds read low
  normalized growth: 0.697 (active)
Locus YLR342W, strain FKS1, active compounds read low
  normalized growth: 0.963
Locus YLR357W, strain rsc2, active compounds read low
  normalized growth: 1.06
Locus YLR370C, strain arc18, active compounds read low
  normalized growth: 0.952
Locus YLR384C, strain iki3, active compounds read low
  normalized growth: 0.921
Locus YML120C, strain ndi1, active compounds read low
  normalized growth: 0.915
Locus YMR058W, strain fet3, active compounds read low
  normalized growth: 0.918
Locus YMR125W, strain sto1, active compounds read low
  normalized growth: 0.918
Locus YMR129W, active compounds read low
  normalized growth: 0.946
Locus YMR205C, strain PFK2, active compounds read low
  normalized growth: 0.913
Locus YMR231W, strain pep5, active compounds read low
  normalized growth: 0.947
Locus YNL071W, strain lat1, active compounds read low
  normalized growth: 0.737 (active)
Locus YNL183C, strain NPR1, active compounds read low
  normalized growth: 0.841
Locus YNL209W, strain ssb2, active compounds read low
  normalized growth: 0.93
Locus YNL248C, strain rpa49, active compounds read low
  normalized growth: 0.511 (active)
Locus YNL322C, strain KRE1 (second series), active compounds read low
  normalized growth: 0.965
Locus YNR049C, strain mso1, active compounds read low
  normalized growth: 0.961
Locus YOR001W, strain rrp6, active compounds read low
  normalized growth: 0.88 (active)
Locus YOR070C, strain gyp1, active compounds read low
  normalized growth: 0.934
Locus YOR080W, strain dia2, active compounds read low
  normalized growth: 0.966
Locus YOR083W, strain WHI5, active compounds read low
  normalized growth: 0.814 (active)
Locus YOR106W, strain vam3, active compounds read low
  normalized growth: 0.88
Locus YOR231W, strain MKK1, active compounds read low
  normalized growth: 0.836 (active)
Locus YOR265W, strain rbl2, active compounds read low
  normalized growth: 0.936
Locus YOR270C, strain vph1, active compounds read low
  normalized growth: 0.611 (active)
Locus YOR290C, strain snf2, active compounds read low
  normalized growth: 0.792 (active)
Locus YPL051W, strain arl3, active compounds read low
  normalized growth: 0.859 (active)
Locus YPL078C, strain atp4, active compounds read low
  normalized growth: 0.842 (active)
Locus YPL106C, strain sse1, active compounds read low
  normalized growth: 0.759 (active)
Locus YPL240C, strain hsp82, active compounds read low
  normalized growth: 0.969
Locus YPL256C, strain CLN2, active compounds read low
  normalized growth: 0.876
